Data as given in PubChem BioAssay (NCATS).
Several values for one entry are separate records, joined by “and”; a condition that tells them apart may be missing. Equal entries are not always repeated. Inconclusive results are not listed. A number with no mark means an inactive call. Activity calls are given as the source filed them. The call rests on the fitted dose curve; in most records, active means well fitted activation curve with a large enough effect; inconclusive means small, poorly fitted or top-dose-only effect; inactive means no such curve, though single readings can be large or run the other way.

What follows are compounds tested against Cellular tumor antigen p53 (Homo sapiens) (UniProt P04637) (assay: Primary qHTS for small molecule compounds that upregulate eGFP-tagged delta133p53alpha (in N-terminal) cells. (AID 2060322; further: nearly all actives have a fitted effect of over 75% in size;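 on activation: series mostly up to about 56 µM; 0% = DMSO vehicle and 100% = reference activator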)). Settings: NCI-H358 eGFP-delta133p53alpha fluorescence, 24 h; activation: stronger effect = higher value.
Cellular tumor antigen p53 (Homo sapiens), sequence (P04637 whole entry, looked up): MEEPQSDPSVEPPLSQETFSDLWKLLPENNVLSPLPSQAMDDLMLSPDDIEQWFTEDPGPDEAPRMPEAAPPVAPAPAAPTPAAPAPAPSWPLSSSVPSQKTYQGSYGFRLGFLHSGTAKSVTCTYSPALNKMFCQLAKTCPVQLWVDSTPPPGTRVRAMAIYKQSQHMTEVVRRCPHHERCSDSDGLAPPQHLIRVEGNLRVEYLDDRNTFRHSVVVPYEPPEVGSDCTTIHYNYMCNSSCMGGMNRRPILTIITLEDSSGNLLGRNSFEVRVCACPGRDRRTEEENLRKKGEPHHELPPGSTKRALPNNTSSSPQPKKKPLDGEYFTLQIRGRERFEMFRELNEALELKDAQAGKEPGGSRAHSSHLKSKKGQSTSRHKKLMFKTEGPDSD
Outline: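 NCI-H358 cells pre-induced 24 h with 10 ng/ml doxycycline to express N-terminal eGFP-delta133p53alpha, then dosed 24 h at 37C without doxycycline; fixed, Hoechst-stained, GFP intensity by laser scanning cytometry, normalized to DMSO (0%) and 57.5 uM 5-azacytidine (100%).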
Potency means the concentration at half of the fitted maximal effect.

Structure (SMILES) | activation | Potency
CC(C)[C@@H](C(=O)O)N1Cc2c(cc(O)c3c2O[C@]2(C3)[C@H](C)CCC3C(C)(C)[C@H](O)[C@H](O)C[C@@]32C)C1=O (stereo partly drawn) | -16.8% | 
CNc1nc(Cc2ccccc2)nc2c1CCNC[C@@H]2C | 19% | 
COc1c(O)cc2c(c1O)[C@@H]1O[C@H](CO)[C@@H](O)[C@H](O)[C@H]1OC2=O | 18% and -2.68% | 
O=S(=O)(c1ccc(S(=O)(=O)n2cnc3ccccc32)cc1)N1CCCCCC1 | 0.333% | 
COC(=O)[C@H](O)[C@H]1C(C)(C)[C@H](OC(=O)C(C)C)[C@@]2(O)C(=O)[C@]1(C)C1CC[C@]3(C)C(CC(=O)O[C@H]3c3ccoc3)[C@]13O[C@@H]32 (stereo partly drawn) | 6.11% | 
COc1cc(CCO)ccc1O[C@@H]1O[C@H](CO)[C@@H](O)[C@H](O)[C@H]1O | 5.36% | 
COc1c2c(c(C)c3c1C(=O)OC3)OC1(C)CC(O)C(C(C)(C)O)C(C)(CCC(=O)O)C1C2 (stereo not drawn) | 8.4% | 
CC(CCC1C(C(=O)O)=CC(=O)CC1(C)C)O[C@@H]1O[C@H](CO)[C@@H](O)[C@H](O)[C@H]1O (stereo partly drawn) | -11.5% | 
CC(=O)OC1CC2(C)C(CCC(C)C23Cc2c(O)cc(CO)c(C=O)c2O3)C(C)(C)C1O (stereo not drawn) | 23.7% | 
C=CC1(C)CC(OC(=O)/C(C)=C\COC(C)=O)C(C(=C)C(=O)O)C(O)C1C(=C)CO (stereo not drawn) | 0% | 
C[C@@H]1O[C@@H](O[C@H]2[C@@H](OC(=O)[C@]34CCC(C)(C)CC3C3=CCC5[C@@]6(C)C[C@H](O)[C@H](O[C@@H]7O[C@H](C(=O)O)[C@@H](O)[C@H](O)[C@H]7O)[C@@](C)(C(=O)O)C6CC[C@@]5(C)[C@]3(C)CC4)OC[C@H](O)[C@@H]2O)[C@H](O)[C@H](O)[C@H]1O[C@@H]1OC[C@@H](O)[C@H](O)[C@H]1O (stereo partly drawn) | -8.93% | 
CC1=C2C(=O)C=C(CO)[C@@H]2[C@H]2OC(=O)[C@H](C)[C@@H]2[C@@H](O)C1 | -3.57% | 
COc1c2c(c(C)c3c1C(=O)OC3)O[C@@]1(C)CCC3(C(C)(C)O)OC(=O)CC[C@]3(C)[C@H]1C2 (stereo partly drawn) | 4.58% | 
CCNC(=O)[C@@H]1CCCN1C(=O)[C@H](CCCN=C(N)N)NC(=O)[C@H](CC(C)C)NC(=O)[C@@H](C)NC(=O)[C@H](Cc1ccc(O)cc1)NC(=O)[C@H](CO)NC(=O)[C@H](Cc1c[nH]c2ccccc12)NC(=O)[C@H](Cc1cnc[nH]1)NC(=O)[C@@H]1CCC(=O)N1 | -6.33% | 
COC1=CC(=O)O/C1=C(/OC)[C@@H]1O[C@H]1c1ccccc1 | -3.05% | 
CC(=O)[C@H]1CC[C@H]2[C@@H]3CC=C4C[C@@H](OS(=O)(=O)O)CC[C@]4(C)[C@H]3CC[C@]12C | -4.33% | 
CC(=O)C1CCC(=O)N1Cc1ccccc1 (stereo not drawn) | -13.7% | 
COc1cc(/C=C/C(=O)O[C@H]2C[C@@H]3C(C(=O)O)=CO[C@@H](O[C@@H]4O[C@H](CO)[C@@H](O)[C@H](O)[C@H]4O)[C@@H]3[C@H]2C)ccc1O | -2.29% | 
CC(=O)O[C@@H]1C[C@@]23C[C@@]24CC[C@H](OC2OC[C@@H](O)[C@H](O)[C@H]2O)C(C)(C)[C@@H]4CC[C@H]3[C@]2(C)CC3OC4(C[C@@H](C)C3[C@@]12C)OCC1(C)OC14 (stereo partly drawn) | 13.4% | 
Cc1ncc([N+](=O)[O-])n1CC(O)CN1CCOCC1 (stereo not drawn) | -11% | 
COc1cc(C(=O)OC(COCCC(C)C)CN2CCOCC2)cc(OC)c1OC (stereo not drawn) | 14.3% | 
C=C1C(OC2OC(CO)C(O)C(O)C2O)CC2C(C)(C)C(O)CCC2(C)C1CC/C(C)=C\COC(=O)CC(=O)O (stereo not drawn) | 0.763% | 
C[C@@H]1O[C@@H](O[C@H]2[C@H](OC(=O)[C@]34CCC(C)(C)C[C@H]3C3=CCC5[C@@]6(C)C[C@H](O)[C@H](O[C@@H]7O[C@H](C(=O)O)[C@@H](O)[C@H](O)[C@H]7O)[C@@](C)(CO)C6[C@H](O)C[C@@]5(C)[C@]3(C)C[C@H]4O)O[C@@H](CO)[C@@H]2O)[C@H](O)[C@H](O)[C@H]1O[C@@H]1OC[C@@H](O)[C@H](O[C@H]2OC[C@](O)(CO)[C@H]2O)[C@H]1O (stereo partly drawn) | 21.4% | 
Oc1ccc2c(-c3c(-c4ccccn4)nn4c3CCC4)ccnc2c1 |  | 26.9 µM (active)
COC(=O)CCC1(C)C(C(C)(C)O)C(O)CC2(C)Oc3c(C)c4c(c(OC)c3CC21)C(=O)OC4 (stereo not drawn) | -3.82% | 
CC1(C)O[C@]23C[C@H]1C[C@H](OC(=O)c1ccoc1)[C@]2(C)[C@@H](OC(=O)c1ccoc1)CCC3(C)O (stereo partly drawn) | -5.34% | 
CC1=C2C3OC(=O)C(C)C3(O)CCC2(C)CCC1 (stereo not drawn) | 2.68% | 
COC(=O)[C@]1(C)CCC[C@@]2(C)[C@@H]3CC[C@@H]4C[C@@]3(CC[C@@H]21)C[C@H]4C(=O)O | -17.6% | 
